# Source: PubChem BioAssay
# TDP1 cell CPT = DT40-hTDP1 cell growth loss with CPT | chicken DT40 Tdp1-/-;hTDP1 cells + 20 nM CPT, ATP luminescence, 48 h | Potency, µM (titrated, usually from 46.2 µM), for the others: top-dose activity change, negative = growth inhibition, hits mostly inhibitors | 420,000 tested, 12% active | AID 686979; note: nearly all actives have a fitted effect of over 55% in size
#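 Chicken DT40 Tdp1-/- cells complemented with human TDP1, 400 cells/well, exposed to compounds plus 20 nM camptothecin for at least 48 h at 37 C; viability read as ATP content by CellTiter-Glo luminescence.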
# KB-V1 MDR tox = kills drug-selected multidrug resistant KB-V1 cells; Potency, µM (series often up to 46.1 µM), usual class: cytotoxic; 400,000 tested, 3.4% active; KB-V1 MDR cells viability, CellTiter-Glo, 72 h; AID 1347076; note: nearly all actives have a fitted effect of over 60% in size
#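 qHTS viability screen in drug-selected KB-V1 MDR cells: 72 h compound treatment at 37 degrees C, ATP luminescence end point.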
# TDP1 cell noCPT = qHTS for Inhibitors of human tyrosyl-DNA phosphodiesterase 1 (TDP1): qHTS in cells in absence of CPT; DT40 Tdp1-/- hTDP1 cells, no CPT, ATP luminescence, 48 h; Potency, µM (doses to about 46.2 µM), inactives show at the highest dose activity change, negative = growth inhibition, most hits filed as inhibitors; 420,000 tested, 15% active; AID 686978, 2013; note: nearly all actives have a fitted effect of over 55% in size
#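 Growth of hTDP1-complemented DT40 Tdp1-knockout cells is measured by ATP luminescence after at least 48 hr compound exposure at 37 °C, with DMSO substituting for the 20 nM CPT used in the parallel screen.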
# HT1080NT lethal = kills 2HG-producing HT-1080-NT fibrosarcoma cells | Potency, µM (series often up to 46.1 µM), inactives show top-dose activity, negative = less viability, hits mostly cytotoxic | 360,000 tested, 1.6% active | HT-1080-NT fibrosarcoma viability, CellTiter-Glo ATP luminescence, 48 h;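 note: NT is the 2HG producing partner of a matched IDH1 knockdown line; 0% = DMSO-treated cells and -100% = media-only wells without cells; nearly all actives have a fitted effect of over 55% in size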
#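 HT-1080-NT; 750 cells/well; 5% FBS RPMI; 48 h compound, 37 degrees C; CellTiter-Glo luminescence; curve fitting and curve-class assignment.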
# KB-3-1 tox = KB-3-1 parental cell cytotoxicity. KB-3-1 viability, CellTiter-Glo ATP luminescence, 72 h. Potency, µM (highest dose often 46.1 µM), hits mostly cytotoxic. 400,000 tested, 1.4% active. AID 1347075; note: nearly all actives have a fitted effect of over 60% in size
#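 Cells are dispensed, compounds pinned in, plates held at 37 °C for 72 h, then CellTiter-Glo is added and luminescence read after 10 minutes. Cell line: parental KB-3-1 in phenol-red-free DMEM, 10% FBS.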
# HT1080 IDH1KD tx = kills HT-1080 cells with IDH1 knockdown; HT-1080 IDH1 knockdown viability, ATP luminescence, 48 h; Potency, µM (top dose mostly 46.1 µM), for the others: at the highest dose activity, negative = toxicity, usual class: cytotoxic; 360,000 tested, 2% active; AID 686971;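 note: 0% = DMSO wells and -100% = cell-free medium wells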
#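 Viability of IDH1-knockdown HT-1080 fibrosarcoma cells was assessed by CellTiter-Glo after 48 h at 37 °C with titrated compound; concentration-effect curves were classified by fit quality and response size.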
# Active calls of the source: *; i = inactive; ? = inconclusive; nt = no result given; [ ] = another dose, or the depositor's remark. Only some compounds are listed: those with a hit (about 19% of all), similar ones and a draw of the others. Calls come from the whole dose curve; as a rule, active = well fitted curve in the direction sought with a large enough effect; inconclusive = small, poorly fitted or top-dose-only effect, or another doubt; inactive = no such curve, though single readings can be large; an effect the other way counts as inactive or inconclusive. Unless noted, % is set by controls: 0 for no effect and ±100 for the full control effect; potency is the fitted concentration of half-maximal effect.
SMILES,TDP1 cell CPT,KB-V1 MDR tox,TDP1 cell noCPT,HT1080NT lethal,KB-3-1 tox,HT1080 IDH1KD tx
CCN1C(=O)C(CC(=O)Nc2cccc(C(C)=O)c2)S/C1=N\c1ccccn1 (configuration not stated),?,i,?,-6.2%,i,-2.4%
CCOc1ccc(OCC(=O)NCCS(=O)(=O)N2CCN(c3cccc(Cl)c3)CC2)cc1,?,i,?,nt,i,nt
CC(C)=CCn1c2ccc(NC(=O)Nc3ccc(N(C)C)cc3)cc2c(=O)n1C,?,i,18.4µM*,-23.8%,i,?
COCCCN1C(=O)C(CC(=O)NCC2CCCCC2)CC(C(=O)N(C(C)C)C(C)C)=C1C (configuration not stated),?,i,?,21.7%,i,19.4%
COc1cc2c(c(OC)c1OC)-c1ccc(SC)c(=O)cc1C(NC(=O)C(F)(F)F)CC2 (configuration not stated),0.092µM*,0.13µM*,0.0184µM*,0.0092µM*,0.0517µM*,0.0065µM*
CCc1c(C)nc2ncnn2c1NCc1cccs1,?,?,25.9µM*,1.9%,i,0.0%
O=c1cc(NCCc2ccccc2)c2ccccc2o1,10.3µM*,13µM*,8.2µM*,-22.9%,?,-19.3%
CC(C)C[C@@H]1COc2cc(N(C)CCO)ccc2S(=O)(=O)N1,1.9%,?,3.1%,9.0%,i,7.4%
COc1ccc(-c2ccc(=O)n(CC(=O)NC3CCc4ccccc43)n2)cc1OC (configuration not stated),-3.1%,?,4.7%,10.8%,i,8.9%
COc1ccc(-c2sc(Nc3ccccc3)n[n+]2-c2ccc(F)cc2)c(OC)c1OC,?,i,13µM*,0.0%,i,0.0%
CN(C)c1ccc(C(=O)Nc2c(C(=O)NC(C)(C)C)oc3ccccc23)cc1,?,i,?,nt,i,nt
CC(=O)Nc1ccc(NC(=O)CC2Nc3cccc4cccc(c34)NC2=O)cc1 (configuration not stated),-15.2%,i,?,-4.0%,i,-4.3%
CCOC(=O)N1CCN(S(=O)(=O)c2ccc(C(=O)N(CCCN(C)C)c3nc4ccc(CC)cc4s3)cc2)CC1,?,i,?,?,i,16.4µM*
CC(C)(C)c1ccc(OCCn2cc(C(=O)c3ccco3)c3ccccc32)cc1,?,i,23.1µM*,nt,i,nt
C=CCn1c(CNc2ccc(C)cc2)nnc1SCC(=O)N/N=C/c1ccc(O)cc1O,18.4µM*,i,?,?,i,-16.0%[9.24 µM]
CCCCOc1ccc(NC(=O)Cn2nnnc2-c2ccccc2F)cc1,-18.4%,nt,-21.1%,nt,nt,nt
C=CC[C@@H](CC(=O)N[C@H](CO)Cc1ccccc1)C(=O)N[C@@H](COC(=O)[C@H](CC=C)CC(=O)OC(C)(C)C)Cc1ccccc1,20.6µM*,i,23.1µM*,-15.6%,?,-11.8%
COc1cccc(CNC(=O)c2ccc3c(c2)c(C)c(C)n3Cc2ccccc2)c1,16.4µM*,i,18.4µM*,nt,i,nt
COc1cccc(-c2nc(CSCC(=O)N3CCc4ccccc43)c(C)o2)c1,-7.1%,10.3µM*,-8.0%,-0.4%,?,11.8%
COc1cc(-c2nnc(SCCOc3ccc(Cl)cc3)o2)cc(OC)c1OC,?,i,8.2µM*,nt,i,nt
CC(NNC(=O)c1ccccc1)c1ccccc1 (configuration not stated),8.0%,nt,-26.7%,nt,nt,nt
Cc1ccc(S(=O)(=O)N(C(=O)c2ccncc2)c2ccc3oc4c(c3c2)CCCC4)cc1[N+](=O)[O-],-2.4%,?,-8.0%,1.0%,i,1.0%
CC(C)C(=O)Nc1cccc(C(=O)Nc2ccc(S(=O)(=O)Nc3nccs3)cc2)c1,0.6%,i,-9.9%,1.1%,i,9.1%
COc1ccc(NC(=O)C(NC(=O)c2ccccc2)C(C)C)cc1 (configuration not stated),3.4%,20.6µM*,4.1%,0.4%,i,?
CC(C)(C)OC(=O)N1CCC(NC(=O)c2[nH]c(C(F)(F)F)nc2-c2ccccc2)CC1,-29.4%,i,?,-0.2%,i,9.5%
SMILES,TDP1 cell CPT,KB-V1 MDR tox,TDP1 cell noCPT,HT1080NT lethal,KB-3-1 tox,HT1080 IDH1KD tx
O=C(NCc1ccccc1)C(c1ccccc1)N(C(=O)c1csnn1)c1ccccc1 (configuration not stated),?,?,18.4µM*,-3.1%,i,1.7%
COc1ccccc1CCC(=O)Nc1nccs1,-16.9%,i,?,17.6%,i,14.5%
CCOc1ccccc1NC(=O)c1cc(-c2cc(OC)c(OC)c(OC)c2)nc2ccccc12,10.3µM*,?,7.31µM*,-18.3%,i,-14.9%
COc1ccc(N2CCN(C(=O)COC(=O)CNC(=O)c3ccc(C)cc3)CC2)cc1,-17.0%,i,-11.7%,1.5%,i,11.5%
O=C(COC(=O)/C=C/c1ccc(S(=O)(=O)N2CCOCC2)cc1)NC1CCCCCCC1,-8.0%,i,-5.8%,-0.4%,i,-0.7%
CC1CN(S(=O)(=O)c2cccc(C(=O)NN3CCN(C)CC3)c2)CC(C)O1 (configuration not stated),0.8%,i,8.7%,16.8%,i,7.7%
O=C(C[N+]1(CC#Cc2ccccc2)CCOCC1)c1ccccc1,?,i,16.4µM*,-9.3%,i,10.7%
CCc1ccc2occ(CC(=O)Nc3c(C(=O)c4ccccc4)oc4ccccc34)c2c1,-26.2%,i,?,nt,i,nt
Cc1ccc(NC(=O)c2cc(N3C(=O)C=CC3=O)ccc2Cl)cc1C,5.17µM*,i,4.61µM*,-8.9%,i,1.9%
O=C(Nc1ccccc1)OCCN1CCOCC1,-20.5%,i,-7.3%,7.2%,i,0.0%
O=c1[nH]nc(N2CCOCC2)c(=O)[nH]1,?,i,16.4µM*,9.0%,i,10.0%
O=C(Cn1ncc2c3ccccc3n(Cc3ccc(F)cc3)c2c1=O)NCc1ccccn1,?,i,?,nt,i,nt
COc1cccc(NC(=O)N2CCN(c3ccc(C(F)(F)F)cn3)CC2)c1,-9.3%,i,-22.4%,1.6%,i,2.0%
Cc1ccc2ccc(C(Nc3ccccc3)c3ccc(Cl)cc3)c(O)c2n1 (configuration not stated),4.11µM*,?,3.26µM*,-18.4%,?,?
COc1ccc(-n2c(CNC(=O)c3cccc(OC)c3OC)nnc2SC)cc1,-1.3%[9.04 µM],nt,-12.7%,nt,nt,nt
Nc1nc(Nc2ccc(Cl)cc2)nc(NCc2ccco2)c1[N+](=O)[O-],?,16.4µM*,?,?,i,18.4µM*
